Assay results published in the supplement of paper PMC8047044.
Where “and” joins values, the source holds several entries; their conditions need not be identical. Identical values can stand only once.

What follows are compounds tested on Neuro-2a (assay: neurite formation score, plate-normalized to DMSO control mean 5.04 (score (0-8 scale)); higher = more or longer neurites). Details: 0.1 µM.
Procedure: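 Neuro-2a mouse neuroblastoma cells in PLL-coated 96-well plates were pre-treated for 1 h in DMEM(+) with each kinase inhibitor at 0.1 µM, then switched to serum-free DMEM(-) with inhibitor to induce neurite outgrowth and fixed about 2-3 h later. Three blinded observers scored neurite formation from 0 (no neurites) to 8 (long neurites on almost all cells).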
`C=CC(=O)N1CCC[C@@H](n2nc(-c3ccc(Oc4ccccc4)cc3)c3c(N)ncnc32)C1` showed a neurite formation score of 4.38.
With `Cc1ccc2nc(NCCN)c3ncc(C)n3c2c1` the neurite formation score was 4.09 and 3.42.
`CO[C@H]1C[C@@H]2CC[C@@H](C)[C@@](O)(O2)C(=O)C(=O)N2CCCC[C@H]2C(=O)O[C@H]([C@H](C)C[C@@H]2CC[C@@H](OC(=O)C(C)(CO)CO)[C@H](OC)C2)CC(=O)[C@H](C)/C=C(\C)[C@@H](O)[C@@H](OC)C(=O)[C@H](C)C[C@H](C)/C=C/C=C/C=C/1C` [Temsirolimus] gave a neurite formation score of 4.21.
With `CSc1cccc(Nc2ncc3cc(-c4c(Cl)cccc4Cl)c(=O)n(C)c3n2)c1` the neurite formation score was 3.92.
With `CCS(=O)(=O)c1cccc(-c2cc(C(=O)NC3CCN(C)CC3)c(C)c3[nH]c4ncc(C)cc4c23)c1` the neurite formation score was 4.58.
For `COc1cc2ncnc(Nc3cccc(Cl)c3)c2cc1OC`, the neurite formation score was 5.54.
In the case of `c1cc(-c2cnn3cc(-c4ccc(N5CCNCC5)cc4)cnc23)c2cccnc2c1`, the neurite formation score is reported as 4.75.
Compound `O=c1cc(-c2cccc3c2Sc2ccccc2S3)oc(N2CCOCC2)c1` has a neurite formation score of 1.92.
In the case of `Cc1cnc(Nc2ccc(F)cc2Cl)nc1-c1c[nH]c(C(=O)N[C@H](CO)c2cccc(Cl)c2)c1`, the neurite formation score is reported as 4.58.
Work on `O=C(c1ccc(/C=C/c2n[nH]c3ccccc23)cc1)N1CCNCC1` yielded a neurite formation score of 1.92.
`CC(C)NC[C@@H](C(=O)N1CCN(c2ncnc3c2[C@H](C)C[C@H]3O)CC1)c1ccc(Cl)cc1` gave a neurite formation score of 5.04.
For `COc1ccc(Cl)cc1NC(=O)Nc1cc(C)nc2ccccc12`, the neurite formation score was 5.04.
`CN1CCN(S(=O)(=O)c2ccc(-c3cnc(N)c(C(=O)Nc4cccnc4)n3)cc2)CC1` showed a neurite formation score of 4.75.
Work on `COc1cc2nccc(Oc3ccc(NC(=O)C4(C(=O)Nc5ccc(F)cc5)CC4)cc3)c2cc1OC` yielded a neurite formation score of 4.38.
For `COc1ncc(-c2ccc3nccc(-c4ccnnc4)c3c2)cc1NS(=O)(=O)c1ccc(F)cc1F`, the neurite formation score was 4.92.
`COc1cccc(-c2cc(=O)c3ccccc3o2)c1N` was tested, and the neurite formation score was 5.04.
In the case of `COc1cc2c(Oc3ccc4[nH]c(C)cc4c3F)ncnc2cc1OCCCN1CCCC1` [Cediranib (AZD217)], the neurite formation score is reported as 4.71.
For `Nc1cc(N)c(N)cc1N` [FAK Inhibitor 14], the neurite formation score was 4.08.
Work on `FC(F)c1nc2ccccc2n1-c1nc(N2CCOCC2)nc(N2CCOCC2)n1` yielded a neurite formation score of 4.21.
Compound `CCOc1cc(C(=O)N2CCC(N3CCN(C)CC3)CC2)ccc1Nc1ncc2c(n1)N(C1CCCC1)c1ccccc1C(=O)N2C` has a neurite formation score of 4.25.
With `NC(=O)c1ccc(-c2nc(-c3ccc4c(c3)OCCO4)c(-c3ccccn3)[nH]2)cc1` the neurite formation score was 4.92.
For `O=C(O)c1ccc(Nc2ncc3c(n2)-c2ccc(Cl)cc2C(c2c(F)cccc2F)=NC3)cc1`, the neurite formation score was 2.76.
In the case of `CNC(=O)c1ccc(C)c(-n2c(C)cc(OCc3ccc(F)cc3F)c(Br)c2=O)c1`, the neurite formation score is reported as 2.21.
`O=C1NC(=O)[C@@H](c2cn3c4c(cccc24)CCC3)[C@@H]1c1c[nH]c2ccccc12` [Tivantinib (ARQ 197)] gave a neurite formation score of 0.876.
Compound `N#Cc1c(O)c2c(-c3ccc(-c4ccccc4O)cc3)csc2[nH]c1=O` has a neurite formation score of 5.58.
Work on `O=C1Nc2ccc(I)cc2/C1=C/c1cc(Br)c(O)c(Br)c1` yielded a neurite formation score of 4.25.
Work on `Cc1cc(CS(=O)(=O)c2ccccc2)cc(OCc2ccc(CN3CCC[C@@H]3CO)cc2)c1` yielded a neurite formation score of 5.58.
In the case of `CC(C)[C@H](CO)Nc1nc(Nc2cccc(Cl)c2)c2ncn(C(C)C)c2n1` [Purvalanol A], the neurite formation score is reported as 5.08.
Compound `COc1nccc(-c2c(-c3ccc(F)cc3)ncn2C2CCC(O)CC2)n1` (configuration not stated) has a neurite formation score of 5.25.
`CCn1nnc2c(N3CCOCC3)nc(-c3ccc(NC(=O)Nc4ccc(C(=O)N5CCN(C)CC5)cc4)cc3)nc21` gave a neurite formation score of 4.76.
With `COc1cc2c(N3CCN(C(=O)Nc4ccc(OC(C)C)cc4)CC3)ncnc2cc1OCCCN1CCCCC1` [Tandutinib (MLN518)] the neurite formation score was 4.58.
Compound `Nc1ncnc2n[nH]c(Nc3ccc(F)cc3)c12` has a neurite formation score of 5.08.
For `O=C(NOC[C@H](O)CO)c1ccc(F)c(F)c1Nc1ccc(I)cc1F`, the neurite formation score was 4.71.
With `CN1CCC(COc2cnc(-c3cccc(Cn4nc(-c5cccc(C#N)c5)ccc4=O)c3)nc2)CC1` the neurite formation score was 4.92.
`CO[C@@H](C(=O)N1Cc2[nH]nc(NC(=O)c3ccc(N4CCN(C)CC4)cc3)c2C1)c1ccccc1` showed a neurite formation score of 4.58.
Compound `CNC(=O)c1cccc(-c2ccc3c(N4CCOC[C@@H]4C)nc(N4CCOC[C@@H]4C)nc3n2)c1` has a neurite formation score of 4.58.
With `CNC(=O)c1cc(Oc2ccc(NC(=O)Nc3ccc(Cl)c(C(F)(F)F)c3)c(F)c2)ccn1` [Regorafenib monohydrate] the neurite formation score was 5.25.
